Screening data as filed in PubChem BioAssay.
A selection: hits, their analogues and other compounds. The true share with any hit is near 3.7%.
TSG101-PTAP inh – qHTS Validation Assay for Inhibitors of HIV-1 Budding by Blocking the Interaction of PTAP/TSG101: Sytravon Library Screen | Tumor susceptibility gene 101 protein (Homo sapiens), Q99816 | Fluorescence polarization, FITC-PTAP peptide/Tsg101, 20 min | Potency, µM (top dose mostly 115 µM), actives largely listed as inhibitors | 44,000 tested, under 10 active | AID 1347069, 2019; note: potency is the fitted concentration of half-maximal effect; 0% is about no effect
Target sequence (Q99816 whole entry, looked up): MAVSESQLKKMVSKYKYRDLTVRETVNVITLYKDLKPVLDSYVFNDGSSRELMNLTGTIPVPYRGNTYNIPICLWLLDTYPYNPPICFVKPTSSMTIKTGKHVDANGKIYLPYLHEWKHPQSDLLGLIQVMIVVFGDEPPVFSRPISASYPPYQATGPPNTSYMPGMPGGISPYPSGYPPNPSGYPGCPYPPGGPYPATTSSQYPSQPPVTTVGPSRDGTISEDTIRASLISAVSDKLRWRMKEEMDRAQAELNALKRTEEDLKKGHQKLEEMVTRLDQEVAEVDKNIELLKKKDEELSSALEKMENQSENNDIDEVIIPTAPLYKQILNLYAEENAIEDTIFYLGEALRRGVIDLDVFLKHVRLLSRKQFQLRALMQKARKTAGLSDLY
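FITC-labeled PTAP peptide (50 nM final) binding to Tsg101 binding domain (10 uM final) read by fluorescence polarization after 20 min at r.t. in HEPES pH 7.5 buffer. Actives by CRC class, <25 µM.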
HTT prom inh – Primary qHTS for Identification of Small Molecule Inhibitors of Huntingtin Promoter Activity; 48,000 tested, 0.93% active; HEK293 HTT promoter firefly luciferase reporter, 24 h; Potency, µM (top dose mostly 57.5 µM), inactives show at the top dose activity change, negative = inhibition, most hits filed as inhibitors; AID 1508623, 2021; note: potency is the fitted concentration of half-maximal effect; nearly all actives have a fitted effect of over 50% in size
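HEK293 Fluc reporter, 2,500 cells/well, 24 h pre-culture; cpds up to 57.5 uM final, 24 h 37 degrees C; Dual-Glo, 10 min RT; normalized vehicle = 0%, zero RLU = -100%.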
GALK inhibitor – qHTS Assay for Inhibitors of Human Galactokinase (GALK): NCGC Sytravon Library Screen; 44,000 tested, under 10 active; P51570; recombinant GALK, Kinase-Glo ATP luminescence, 1 h; Potency, µM (highest dose often 57.5 µM), inactives show top-dose activity, negative = inhibition, most hits filed as inhibitors;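 note: plate controls were full GALK reaction for no effect and reaction lacking GALK for full effect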
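Reactions with and without enzyme served as controls. GALK at 5 nM phosphorylates 100 uM galactose using 35 uM ATP (HEPES pH 8.0, Mg2+) for 1 h at RT, with luminescence read 10 min after adding Kinase-Glo Plus.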
DRV1 agonist – qHTS for Agonists of Human Resolvin D1 Receptor DRV1; CHO-K1 GPR32 beta-arrestin PathHunter luminescence, 90 min; zero percent set by DMSO-only wells; Probable G-protein coupled receptor 32 (Homo sapiens), O75388; activation, % at 76.9 µM; 48,000 tested, 2.5% active;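 active = activation of at least 60% and not above a set upper limit, about 1 call in 100 departs from these limits; inconclusive = activation of 40% to 60%, or above that upper limit; inactive = activation under 40%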; note: 0% is about no effect
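PathHunter beta-arrestin recruitment in CHO-K1 cells stably expressing ProLink-tagged GPR32. Cells were exposed to compound for 90 min at 37 C, then chemiluminescence was read after 1 h detection at ambient temperature; DMSO served as basal control.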
HTT-AS promoter – Primary qHTS for Identification of Small Molecule Activators of Huntingtin-Antisense Promoter Activity. HEK293 HTT-AS promoter firefly luciferase reporter, 24 h; response scale: percent change from vehicle, -100% = no light. Potency, µM (series often up to 57.5 µM), without a hit: at the top dose activity change, positive = activation, actives largely listed as activators. 48,000 tested, 0.24% active; note: potency is the fitted concentration of half-maximal effect; nearly all actives have a fitted effect of over 55% in size
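HEK293 luciferase promoter-reporter cells (2,500/well) plated 24 h, then compounds added at up to 57.5 uM final for 24 h at 37 °C. Firefly luminescence by Dual-Glo, normalized to vehicle (0%) and zero RLU (-100%).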
B2AR arrestin ag – qHTS assay of beta-arrestin-biased ligands of beta2-adrenergic receptor: NCGC Sytravon Library Screen; 44,000 tested, under 10 active; HTLA Tango cells, beta-arrestin recruitment, luciferase luminescence, 18 h; Beta-2 adrenergic receptor (Homo sapiens), P07550; Potency, µM (doses to about 46.1 µM), most hits filed as activators;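 note: potency is the fitted concentration of half-maximal effect; 0% = DMSO and full agonism = EC100 isoproterenol or metaproterenol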
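Tango cells (recombinant beta2-AR, beta-arrestin, tTA-driven luciferase), 1500/well in DMEM 1% FBS, treated 18 h at 37 °C with compounds up to 46 µM; luciferin mix added, luminescence read after 15 min; %activity curves fitted and curve-classed.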
Numbers without * were called inactive; i = inactive; u = inconclusive; x = no result given; [ ] = dose if it differs, or a comment. Unless noted, calls come from the whole dose curve; as a rule, active = well fitted curve in the direction sought with a large enough effect; inconclusive = small, poorly fitted or top-dose-only effect, or another doubt; inactive = no such curve, though single readings can be large; an effect the other way counts as inactive or inconclusive.

SMILES	TSG101-PTAP inh	HTT prom inh	GALK inhibitor	DRV1 agonist	HTT-AS promoter	B2AR arrestin ag
CC1=C2C[C@@H]3[C@@H](CC=C4C[C@@H](O)CC[C@@]43C)[C@@H]2CC[C@]12O[C@H]1C[C@H](C)CN[C@H]1[C@H]2C	x	9%	x	x	-6%	x
CCc1ccc(-n2nc(C)c3c2NC(=O)CSC3c2ccc(OC)cc2OC)cc1 (stereo not drawn)	i	22µM*	1%	1	-37%	i
COc1ccc(NC(=O)c2sc3nc4c(cc3c2N)N2CCC4CC2)cc1OC	i	-30%	2%	45	-4%	i
C=CCC1=C(C)C(OC(=O)C2C(C=C(C)C)C2(C)C)CC1=O (stereo not drawn)	x	-17%[116 µM]	x	74*	-20%[116 µM]	x
O=c1c2ccccc2nc(/C=C/c2cccc3ccccc23)n1-c1ccccc1Cl	i	28µM*	1%	14	-11%	i
COc1ccc(NC(=O)CCc2nc(C3=CCN(Cc4cccc(Cl)c4)CC3)no2)cc1OC	i	u	-1%	94*	-25%	i
Nc1c(C(=O)Nc2ccc(Cl)c(C(F)(F)F)c2)sc2nc3c(cc12)N1CCC3CC1	i	u	0%	u	-72%	i
Cc1cccc(CN2CC=C(c3noc(CCC(=O)Nc4ccc(C)c(F)c4)n3)CC2)c1	i	-17%	1%	94*	-17%	i
Nc1c(C(=O)Nc2ccc(Cl)cc2)sc2nc3c(cc12)N1CCC3CC1	i	u	-4%	77*	-13%	i
N#Cc1cc2c(nc1SCC(=O)Nc1ccc(C(F)(F)F)cc1)C1CCN2CC1	i	14µM*	-2%	21	-43%	i
C[C@]12CC[C@H](O)CC1=CC[C@@H]1[C@@H]2CC[C@]2(C)C(=O)CC[C@@H]12	x	-4%	x	73*	-14%	x
CCc1ccc(-n2nc(C)c3c2NC(=O)CSC3c2ccccc2C)cc1 (stereo not drawn)	i	u	-1%	17	-37%	i
C[C@]12CCC(=O)C=C1CC[C@@H]1[C@H]3CC[C@](C)(O)[C@@]3(C)CC[C@@H]12	x	u	x	106*	-33%[116 µM]	x
CCC(COC(=O)c1cc(OC)c(OC)c(OC)c1)(c1ccccc1)N(C)C (stereo not drawn)	x	5%	x	97*	-7%	x
C[C@@H]1CC[C@H]2[C@@H](C)C(=O)O[C@@H]3O[C@@]4(C)CC[C@H]1[C@]32OO4	x	-16%	x	x	-15%	x
C[C@]12Cc3nonc3C[C@@H]1CC[C@@H]1[C@@H]2CC[C@@]2(C)[C@H]1CC[C@]2(C)O	x	-27%	x	65*	-32%	x
C[C@@H]1CC[C@@]2(OC1)O[C@H]1C[C@H]3[C@@H]4CC=C5C[C@@H](O[C@@H]6O[C@H](CO)[C@@H](O[C@@H]7O[C@@H](C)[C@H](O)[C@@H](O)[C@@H]7O)[C@H](O)[C@@H]6O[C@@H]6O[C@@H](C)[C@H](O)[C@@H](O)[C@@H]6O)CC[C@]5(C)[C@@H]4CC[C@]3(C)[C@@H]1[C@H]2C	x	-6%	x	x	-15%	x
COC[C@H]1OC(=O)c2coc3c2[C@@]1(C)C1=C(C3=O)[C@@H]2CC[C@H](O)[C@@]2(C)C[C@@H]1OC(C)=O	x	u	x	x	-39%	x
C[C@]12CC[C@H]3[C@@H](CCC4=CC(=O)CC[C@@H]43)[C@@H]1CC[C@@H]2OC(=O)CCc1ccco1	x	1%	x	119*	-6%	x
CC(C)(O)C=CC(=O)[C@](C)(O)[C@H]1[C@H](O)C[C@]2(C)[C@@H]3CC=C4[C@@H](C=C(O)C(=O)C4(C)C)[C@]3(C)C(=O)C[C@@]12C	x	u	x	x	-82%	x
COc1ccc(NC(=O)CCc2nc(C3=CCN(Cc4cccc(Cl)c4)CC3)no2)c(OC)c1	i	u	3%	27	-26%	i
N#Cc1cc2c(nc1SCC(=O)Nc1ccc(Cl)c(C(F)(F)F)c1)C1CCN2CC1	i	16µM*	-4%	-5	-63%	i
C[C@]12CCC(=O)C=C1CC[C@@H]1[C@@H]2CC[C@]2(C)C(=O)CC[C@@H]12	x	5%	x	49	-15%	x
FC(F)(F)c1cccc(C2=CCN(CCc3ccc4ccccc4c3)CC2)c1	x	-5%	x	100*	-8%	x
Cc1ccccc1-n1c(Cn2cnc3c(N)ncnc32)nc2cccc(C)c2c1=O	x	u	x	x	-30%	x
COC1=CC(C)=C[C@@H](C)[C@@H](O)[C@@H](C)CC(C)=CC=C[C@H](OC)[C@H]([C@@H](C)[C@@H](O)[C@H](C)[C@@]2(O)C[C@@H](O)[C@H](C)[C@@H](C(C)C)O2)OC1=O	x	u	x	x	-28%	x
C[C@]12CC[C@@H]3[C@@H](CCC4=CC(=O)CC[C@@H]43)[C@@H]1CC[C@@H]2OC(=O)CCc1ccccc1	x	3%	x	x	-3%	x
CC(C)[C@]12O[C@@H]1[C@@H]1O[C@]13[C@]1(O[C@H]1C[C@@H]1C4=C(CC[C@@]13C)C(=O)OC4)[C@H]2O	x	-38%	x	x	u	x
